# Bioassay records deposited in PubChem by several laboratories.
# Shown are actives, neighbours in structure and some others; about 0.51% of the full set was active somewhere.
# AddAB inh – growth inhibition of E. coli expressing H. pylori AddAB, primary screen, AddAB inhibitor project, absorbance; 330,000 tested, 0.29% active; inhibition, % at 11.9 µM; AID 435030, 2010; in the data active means inhibition above about 12%;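 further: 0% = vehicle wells of infected cells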
# E coli growth-1 – E. coli growth inhibition, primary screen, OD600 | Escherichia coli growth, 23 h; active compounds read low | OD600 absorbance (test concentration not listed) | 330,000 tested, 0.21% active;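 active means OD600 absorbance below the run mean of sample wells minus 3.6 SD, in any replicate, cut at about 0.56 in these data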
# E coli growth-2 – E. coli V3065 growth inhibition, primary screen, counter-screen for AddAB inhibitor project, absorbance, OD600. 18 h. inhibition, % at 11.9 µM. 330,000 tested, 0.27% active;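 active means inhibition above the campaign's mean inhibition across all tested compounds plus 3 SD, cut at about 9.9% in these data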;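 further: uninfected addAB+ strain grown without phage in ampicillin broth; 0% = DMSO wells and 100% = ciprofloxacin 0.95 µg/ml wells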
# Tat export inh – E. coli Tat export inhibitors, primary screen, MC4100, TorA-mCherry reporter, fluorescence, single point; AID 488895, 2010; inhibition, % at 10 µM; 340,000 tested, 0.036% active;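 active means mean replicate inhibition at least 50% and at least half of replicates individually reaching 50%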;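 further: exported cargo escapes ClpAP degradation while cytoplasmic cargo is degraded and loses fluorescence; 0% = median of neutral control wells and 100% = median of NaSCN control wells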
# phage Ecoli inh – growth loss of phage-infected E. coli, primary screen, RecBCD inhibitor project, absorbance, with phage, HTS; inhibition, % at 11.9 µM; 360,000 tested, 0.26% active; in the data active means inhibition above about 11%
# AddAB conf – growth loss of phage-infected E. coli expressing H. pylori AddAB, confirmation, AddAB inhibitor project, absorbance, E. coli V3065, T4 phage, triplicate; inhibition, % at 11.9 µM; OD; T4 phage with gene 2 nonsense mutations; AID 488942, 2010; shares compounds with AddAB inh; 880 tested, 64% active;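 active means mean inhibition above a set limit taken from the earlier primary screen, cut at about 13% in these data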;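 further: higher means less bacterial growth since AddAB block lets phage replicate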
# RecBCD counter – growth loss of RecBCD+ E. coli with mutant T4 phage, counter-screen for AddAB inhibitor project, absorbance, V66 E. coli; OD growth; 880 tested, 73% active; shares compounds with AddAB inh; inhibition, % at 11.9 µM; AID 488955, 2010;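 active means mean inhibition above the mean of solvent-only control wells plus 3 SD, cut at about 4% in these data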;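 further: optical density read after an 18 h incubation at 37 °C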
# bact viab count – bacterial viability inhibition counter-screen, confirmation, counter-screen for AddAB inhibitor project, absorbance | shares compounds with AddAB inh | absorbance (AddAB counterscreen) | inhibition, % at 11.9 µM | 880 tested, 35% active | AID 488956, 2010; in the data active means inhibition above about 25%
# RecBCD conf – growth loss of phage-infected RecBCD+ E. coli, confirmation, RecBCD inhibitor project, absorbance, E. coli V66, T4 gene 2 phage | E. coli V66 + T4 2- phage, growth OD | 890 tested, 45% active | shares compounds with phage Ecoli inh | inhibition, % at 11.9 µM;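 active means mean inhibition over triplicates exceeding the hit threshold derived in the original primary screen, cut at about 11% in these data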
# Ecoli viability – E. coli viability inhibition, counter-screen for RecBCD inhibitor project, absorbance, high throughput. shares compounds with phage Ecoli inh. absorbance (OD) growth. inhibition, % at 11.9 µM. 890 tested, 29% active; in the data active means inhibition above about 20%;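 further: E. coli strain V66 grown with compound alone and no phage infection; 0% = bacteria with DMSO vehicle only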
# AddAB counter – growth loss of phage-infected AddAB-carrying E. coli, confirmation, counter-screen for RecBCD inhibitor project, absorbance, E. coli V3065, T4 phage | shares compounds with phage Ecoli inh | E. coli expressing H. pylori AddAB + T4 phage, OD growth; gene 2 mutant T4, recBCD-deleted host | inhibition, % at 11.9 µM | 890 tested, 45% active | AID 651984, 2013;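 active means mean inhibition above the solvent-only control wells' mean plus 3 SD, cut at about 22% in these data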;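 further: higher means less bacterial growth from phage killing when AddAB is blocked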
# Starred values were filed as active, the others as inactive; · = no result shown.
SMILES,AddAB inh,E coli growth-1,E coli growth-2,Tat export inh,phage Ecoli inh,AddAB conf,RecBCD counter,bact viab count,RecBCD conf,Ecoli viability,AddAB counter
COC(=O)C(C)NC(=S)N1CCN(c2c(F)cc3c(=O)c(C(=O)O)cn(C4CC4)c3c2OC)CC1C (configuration not stated),103*,0.067*,102*,17,99*,102*,100*,102*,104*,104*,104*
CCCCC(=O)NC(c1ccc(Cl)cc1)c1ccc2cccnc2c1O (configuration not stated),31*,·,30*,-5,20*,29*,22*,23,12*,14,33*
CCc1cn(C2CC(O)C(CO)O2)c(=O)[nH]c1=O (configuration not stated),20*,0.62,13*,4,12*,35*,13*,11,14*,10,31*
CO[C@@]1(NC(=O)C2SC(=C(C(N)=O)C(=O)O)S2)C(=O)N2C(C(=O)O)=C(CSc3nnnn3C)CS[C@@H]21 (some centres not stated),97*,·,97*,-79,100*,101*,101*,101*,103*,105*,103*
CCC(=Cc1ccccc1)c1cccc2[nH]c3c(OC)cccc3c12,·,0.71,·,·,·,·,·,·,·,·,·
CCC(=O)NC(c1ccc(Cl)cc1Cl)c1ccc2cccnc2c1O (configuration not stated),20*,·,22*,1,22*,20*,19*,19,15*,17,27*
O=C(NNC(=O)c1ccc2ccccc2c1O)c1ccccc1Cl,14*,0.71,15*,-4,12*,10,10*,8,-1,0,6
C=CCSc1nsc(NC(=O)Nc2ccc(F)cc2)n1,20*,·,16*,-13,15*,18*,22*,21,8,10,22*
Nc1nc(=O)n(C2CC(O)C(CO)O2)cc1Cl (configuration not stated),·,·,·,·,12*,·,·,·,4,4,38*
CCn1cc(C(=O)NCCC(C)C)c(=O)c2cc(F)c(N3CCN(C)CC3)cc21,100*,0.066*,99*,9,40*,99*,59*,99*,19*,36*,93*
CCCOc1ccc(C(=O)NC(=S)N2CCN(c3cc4c(cc3F)c(=O)c(C(=O)O)cn4CC)CC2)cc1,99*,0.084*,97*,62*,98*,103*,101*,105*,103*,103*,101*
Cc1ccc(NC(=O)NCC2CC2(Cl)Cl)cc1 (configuration not stated),1,·,2,-11,3,·,·,·,·,·,·
CCn1cc(C(=O)O)c(=O)c2cc(F)c(N3CCN(C(=S)NC(=O)c4cccc(C)c4)CC3)cc21,97*,0.071*,98*,28,93*,100*,100*,99*,103*,103*,104*
C#CCOCCOCCOCCNc1nc(N2CCOCC2)nc(N2CCN(C(=O)C(Cc3cc4ccccc4[nH]3)n3cc(C(N)CC(C)C)nn3)CC2)n1 (configuration not stated),·,0.67,·,·,·,·,·,·,·,·,·
CCn1cc(C(=O)NCc2ccc3c(c2)OCO3)c(=O)c2cc(F)c(N3CCN(C)CC3)cc21,99*,0.043*,98*,10,16*,102*,29*,101*,18*,20,102*
CCCC(=O)NC(c1ccc(N(C)C)cc1)c1c(O)ccc2ccccc12 (configuration not stated),-3,0.67,-3,1,4,·,·,·,·,·,·
CCC1=C(OC(=O)N(CC)CC)N2C(=O)OC(=NCC3CC3)[C@]2(C)C2C1=CCC1C(=O)N(C)C(=O)C12 (some centres not stated),·,0.67,·,·,·,·,·,·,·,·,·
CC(=O)Nc1ccc(C)cc1,1,0.69,1,7,1,·,·,·,·,·,·
CN1C(=O)C2C(C1=O)C(c1ccc(Br)cc1)N1C(=O)c3ccccc3NC(=O)C21 (configuration not stated),·,0.69,·,·,·,·,·,·,·,·,·
COc1ccc(S(=O)(=O)Nc2ccc3c(c2)C(=O)N(C(C)CO)CC(C)C(CN(C)C(=O)NC(C)C)O3)cc1 (configuration not stated),·,0.7,·,·,·,·,·,·,·,·,·
CC(=O)N1CCN(c2cc3c(cc2F)c(=O)c(C(=O)O)cn3C2CC2)CC1,102*,0.067*,101*,62*,96*,99*,99*,99*,101*,102*,102*
O=C(N/N=C/c1ccc([N+](=O)[O-])o1)c1ccc(O)cc1,98*,·,97*,-29,23*,96*,24*,78*,17*,21*,98*
COc1ccc(C2=CC(=O)CC(c3ccc4c(c3)OCO4)C2)cn1 (configuration not stated),·,0.71,·,·,·,·,·,·,·,·,·
O=C(Cc1ccc([N+](=O)[O-])cc1)NCc1cccnc1,4,0.61,-4,-18,0,·,·,·,·,·,·
Cc1sc2cc3c(c(C(=O)c4ccccc4)[n+]2c1C)-c1cccc2cccc-3c12,6,0.56,0,·,3,·,·,·,·,·,·
CN1CCN(C(=O)/C=C/c2ccccc2)CC1,3,0.69,1,-5,3,·,·,·,·,·,·
Nc1nc(=S)c2ncn(C3OC(CO)C(O)C3O)c2[nH]1 (configuration not stated),25*,0.52,30*,-12,17*,74*,27*,54*,32*,38*,55*
O=C(CNC(=O)c1ccccc1)NN=Cc1ccc([N+](=O)[O-])o1,·,0.58,·,·,·,·,·,·,·,·,·
COc1cccc(/C=C2/SC(=S)N(CC(=O)NNC(=O)c3ccccc3O)C2=O)c1,13*,0.65,7,9,14*,17*,14*,16,11*,15,17
